# In PubChem BioAssay (NCI):
# The panel holds about 79,000 compounds, 15% with a hit somewhere; the sample as a whole holds those more often. Unmarked numbers belong to inactive results. Activity calls are given as the source filed them. Cut-off read from the data, not from the text of the source: active = growth inhibition above about 70%; inactive = the rest.
# How the values were obtained:
# [1] = NCI Yeast Anticancer Drug Screen. Data for the rad50 strain (AID 155);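 note: 0% = growth of vehicle-only cultures of the same strain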; details: S. cerevisiae rad50 strain growth inhibition, hits give high values
# How it was run: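 Relative growth inhibition (compound vs vehicle) was measured in yeast with a defined repair-gene alteration.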
# [2] = NCI Yeast Anticancer Drug Screen. Data for the mec2-1 strain (AID 157); details: S. cerevisiae mec2-1 strain, hits give high values
# How it was run: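 Mutant yeast (mec2-1) grown with compound; growth inhibition relative to vehicle control reported.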
# [3] = NCI Yeast Anticancer Drug Screen. Data for the sgs1 mgt1 strain (AID 161);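 note: 0% = growth of cultures given vehicle only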; details: S. cerevisiae sgs1 mgt1 strain, hits give high values
# How it was run: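 Percent growth inhibition was derived by comparing compound-exposed mutant yeast with vehicle-exposed cultures. The strain carries alterations in DNA damage repair.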
# [4] = NCI Yeast Anticancer Drug Screen. Data for the cln2 rad14 strain (AID 165);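 note: 0% = growth equal to vehicle treated cultures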; details: S. cerevisiae cln2 rad14 strain, hits give high values
# How it was run: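 Readout is yeast growth inhibition versus vehicle-treated controls, using a strain with cln2 and rad14 alterations exposed to compound.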
# [5] = NCI Yeast Anticancer Drug Screen. Data for the bub3 strain (AID 167); details: S. cerevisiae bub3 mutant strain, hits give high values
# How it was run: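 Screening used yeast with an engineered genetic alteration affecting cell cycle control. Compound-exposed cultures were compared with vehicle cultures, and reduced growth was taken as inhibition.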
# [6] = NCI Yeast Anticancer Drug Screen. Data for the mlh1 rad18 strain (AID 175); details: S. cerevisiae mlh1 rad18 strain growth inhibition, hits give high values
# How it was run: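 Genetically defined yeast (DNA repair-deficient) exposed to compounds; growth inhibition determined relative to vehicle.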
# [7] = at 5.0 µM (retest, dose inferred, filed as 0.5)
# [8] = at 50.0 µM (retest, dose inferred, filed as 5.0)
SMILES,"growth inhibition [1, 7]","growth inhibition [1, 8]",growth inhibition ([1]; at 50.0 µM),"growth inhibition [2, 7]","growth inhibition [2, 8]",growth inhibition ([2]; at 50.0 µM),"growth inhibition [3, 7]","growth inhibition [3, 8]",growth inhibition ([3]; at 50.0 µM),"growth inhibition [4, 7]","growth inhibition [4, 8]",growth inhibition ([4]; at 50.0 µM),"growth inhibition [5, 7]","growth inhibition [5, 8]",growth inhibition ([5]; at 50.0 µM),"growth inhibition [6, 7]","growth inhibition [6, 8]",growth inhibition ([6]; at 50.0 µM)
CC(C)C(C)(C(=O)O)C(C)C,0%,1%,13.8%,3%,2%,2.1%,2%,3%,5.6%,-3%,4%,67%,-1%,0%,-5.5%,1%,0%,2.75%
CCOC(=O)c1c(NC(=O)CBr)sc(C)c1C,8%,48%,21.2%,-3%,64%,7.8%,10%,74% (active),32.9%,0%,18%,-28.4%,5%,65%,38.1%,7%,69%,21.8%
CC#CC#C/C=C1/C=CC(=O)O1,2%,80% (active),27.4%,3%,66%,33.5%,1%,62%,42.2%,-1%,26%,-16.8%,3%,59%,13.5%,0%,84% (active),75% (active)
O=C(CNCc1ccccc1)c1ccc(Cl)cc1,-3%,-6%,11.6%,-2%,6%,1.45%,-3%,17%,8.4%,-1%,-22%,24.6%,-2%,35%,-7.85%,-4%,14%,14.5%
C/C(=N\NC(=S)N1CC(C)OC(C)C1)c1ncccn1 (configuration not stated),53%,81% (active),99.5% (active),43%,100% (active),99.4% (active),52%,100% (active),99.5% (active),52%,99% (active),99.2% (active),44%,99% (active),99.3% (active),80% (active),99% (active),99.3% (active)
CN(C)CCC1(C2=CCCC2)CC/C(=C\c2ccc(Cl)cc2)C1=O (configuration not stated),24%,86% (active),94.3% (active),28%,96% (active),94.3% (active),26%,97% (active),94% (active),31%,97% (active),92.3% (active),37%,98% (active),92.2% (active),33%,97% (active),87.5% (active)
COc1ccc(OC)c(CC(Cl)(C#N)C#N)c1,33%,99% (active),98.2% (active),48%,100% (active),99.8% (active),48%,99% (active),99.7% (active),20%,99% (active),99% (active),34%,99% (active),99.8% (active),61%,99% (active),99.6% (active)
COc1cccc(CCCNC(=O)Cc2ccccc2CO)c1,12%,14%,34.2%,9%,5%,-55.1%,9%,12%,-13.8%,1%,5%,7.7%,11%,14%,-12.2%,13%,10%,-46.8%
CN(C)CCCc1ccc2oc3ccccc3c2c1,5%,65%,77.8% (active),4%,39%,40.7%,6%,54%,48.6%,15%,34%,27.1%,14%,77% (active),69%,7%,42%,48%
CS(=O)(=O)OCCN(CCOS(C)(=O)=O)c1ccc(C=Nc2cc(Br)c(O)c(Br)c2)c(Cl)c1,3%,70% (active),67.7%,29%,39%,36.8%,3%,80% (active),82.5% (active),5%,45%,10.2%,-3%,96% (active),40.3%,8%,91% (active),85.8% (active)
COc1ccc(CSC(=S)Nc2ccccc2C(F)(F)F)cc1,8%,93% (active),98.3% (active),6%,97% (active),99.2% (active),1%,99% (active),99.2% (active),-1%,94% (active),98.6% (active),-3%,96% (active),99% (active),4%,95% (active),99% (active)
CCCCCCCCCCCCCCN1CCSCC1,6%,18%,98.5% (active),3%,14%,96% (active),4%,1%,99% (active),5%,14%,98.6% (active),9%,21%,99% (active),5%,12%,98.8% (active)
Oc1c(Cl)cc(CN(Cc2cc(Cl)c(O)c(Cl)c2)C2CCCCC2)cc1Cl,10%,87% (active),97.8% (active),1%,88% (active),98.9% (active),2%,88% (active),97.6% (active),-17%,51%,98.2% (active),-9%,88% (active),97.6% (active),-12%,95% (active),98% (active)
CC1C(c2ccc(Cl)cc2)c2cc3c(cc2OC1N1CCOCC1)OCO3 (configuration not stated),-19%,6%,48.4%,-30%,-7%,58.4%,-24%,-4%,82.2% (active),-27%,5%,90% (active),-29%,-24%,91.3% (active),-39%,8%,59.4%
N#CCCN(CCC#N)c1ccc(C(Sc2ccccc2)C(NC(=O)c2cc([N+](=O)[O-])ccc2Cl)C(=O)Sc2ccccc2)cc1 (configuration not stated),29%,74% (active),75.7% (active),25%,93% (active),58.8%,30%,85% (active),51.3%,16%,37%,51.6%,22%,91% (active),74.7% (active),47%,85% (active),73.3% (active)
CCN(CC)c1ccc(NC(C(=O)c2ccc(Cl)cc2)c2ccc(Cl)cc2)cc1 (configuration not stated),-7%,-10%,91.3% (active),-2%,-10%,91.2% (active),-6%,-9%,96.2% (active),2%,-11%,93.3% (active),-1%,8%,86.3% (active),-2%,-8%,95.6% (active)
CC1(C)CCC2(C(=O)O)CCC3(C)C(=CCC4C5(C)CC(O)C(O)C(C)(C(=O)O)C5CCC43C)C2C1 (configuration not stated),99% (active),99% (active),91.9% (active),99% (active),99% (active),94.6% (active),99% (active),99% (active),93.2% (active),99% (active),99% (active),92.5% (active),99% (active),99% (active),92.4% (active),99% (active),99% (active),91.9% (active)
O=C(Nc1ccccc1)c1ccccc1O,2%,93% (active),86.2% (active),-2%,91% (active),79.5% (active),2%,87% (active),92.6% (active),-3%,84% (active),73.8% (active),-2%,92% (active),86% (active),-4%,98% (active),97.2% (active)
Cc1ccc(NC(=O)CCCC(=O)C(C#N)c2ccccc2C)cc1C (configuration not stated),-5%,7%,-17.3%,-2%,3%,11.4%,-5%,-19%,10.6%,-8%,-5%,-19.1%,-1%,2%,5.75%,1%,-4%,12.1%
